# According to PubChem BioAssay (NCI):
# The panel holds about 83,000 compounds, 20% with a hit somewhere; the sample as a whole holds those more often.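 Each cell line was grown in a 96-well plate and treated with one concentration of compound for 48 hours. Values below 10 were considered active.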 Active and inactive are the calls of the source.
# System: RPMI-8226 leukemia
# Assay: NCI-60 one-dose screen, 48 h (100 = growth as untreated, 0 = no growth, -100 = all killed)
# Conditions: 10 µM unless noted
row,SMILES,growth
1,CN1CCN(c2nc3scc(-c4ccccc4)c3c(=O)[nH]2)CC1,97.4% (inactive)
2,O=C(COc1cccc(/C=C2\Oc3ccc4ccccc4c3C2=O)c1)c1ccc([N+](=O)[O-])cc1,79.9% (inactive)
3,CCCCCCCCCCN1CCC(N2CCCCC2)CC1,-44.8% (active)
4,Nc1nc2c(c(=O)[nH]1)C1(C(=O)Nc3ccccc31)c1c(nc(N)[nH]c1=O)N2,96.2% (inactive)
5,O=c1c2ccccc2c2nccn2c2cc(Cl)ccc12,64.8% (inactive)
6,N#Cc1c(NC(=O)c2ccco2)[n+]([O-])c2cc(Cl)c(Cl)cc2[n+]1[O-],92.2% (inactive)
7,CCOC(=O)N1CCC(N=C2CSc3nnc(-c4cc(C(F)(F)F)cc(C(F)(F)F)c4)n3N2)CC1,29% (inactive)
8,Cn1c(N2N=C(c3ccc(Cl)cc3)CC2c2ccccc2)nc(-c2ccccc2)c(C#N)c1=O (stereo unspecified),54.9% (inactive)
9,CCSCC1CC(O)(c2ccccc2)C(c2ccccc2)C(c2ccc(Cl)cc2)O1 (stereo unspecified),4.54% (active)
10,N#Cc1ccc(-c2csc(Nc3ccc4nc5n(c(=O)c4c3)CCC5)n2)cc1,109% (inactive)
11,CCCCNCCCN(CCCC)CCCNCCCC,99.6% (inactive)
12,COc1cccc(/C=C2\Cc3ccccc3C2=O)c1,98.6% (inactive)
13,C(#Cc1ccccc1C#Cc1ccccn1)c1ccc(OCCCCCCOc2ccc(C#Cc3ccccc3C#Cc3ccccn3)cc2)cc1,5% (active)
14,CN(C)c1ccc(-c2nc3ncc(Br)cc3o2)cc1,74% (inactive)
15,Cc1ccc(S(=O)(=O)N2CCN(C(=O)CSc3nc4ccc(C)cc4[nH]3)CC2)cc1,108% (inactive)
16,COC(=O)c1c(NC(=O)CSc2nnnn2-c2ccc(OC)cc2)sc(C)c1C,89.8% (inactive)
17,CCN(CC)CCNCC(=O)Oc1ccc(/C=C/C(=O)CC(=O)/C=C/c2ccc(OC(=O)CNCCN(CC)CC)c(OC)c2)cc1OC,-46.2% (active)
18,Cc1ccc2c(c1)C(=O)/C(=C\Nc1ccc(C(N)=O)cc1)C(O)O2 (stereo unspecified),46.5% (inactive)
19,COc1cc(/C=C/C(=O)C(C(=O)/C=C/c2ccc(OC(=O)CCNc3nnc(C)s3)c(OC)c2)C(=O)CCNc2nnc(C)s2)ccc1OC(=O)CCNc1nnc(C)s1,-75.2% (active)
20,[N-]=[N+]=NCc1cccc(/C(O)=C/C(=O)C(=O)O)c1,90.7% (inactive)

row,SMILES,growth
1,Clc1ccc(C2c3ccccc3-c3nccn32)c(Cl)c1 (stereo unspecified),26.5% (inactive)
2,O=C(O)C1CCN(S(=O)(=O)c2ccc(-c3ccccc3)cc2)CC1,58.7% (inactive)
3,CSc1nc(N)c2c(n1)N(C)C=NS2(=O)=O,103% (inactive)
4,Cc1sc2nc(NCc3ccccc3)[nH]c(=O)c2c1C,49.6% (inactive)
5,Cc1cc(Br)c(C)cc1Br,103% (inactive)
6,O=C(/C=C(\Nc1ccccc1)c1ccccc1)c1cn(-c2ccc([N+](=O)[O-])cc2)nn1,84% (inactive)
7,COc1ccc(C2=NN(C=O)C(c3cccc(Nc4ccnc5cc(Cl)ccc45)c3)C2)cc1 (stereo unspecified),23.2% (inactive)
8,COc1ccc(NS(=O)(=O)N2CCCCC2)cc1,102% (inactive)
9,C[C@H]1C(=O)N2c3ccccc3[C@@]3(O)C[C@@H](n4cnc5ccccc5c4=O)C(=O)N1[C@@H]23,125% (inactive)
10,COP(=O)(OC)C(c1ccccc1)(c1ccccc1)c1ccccc1,87.5% (inactive)
11,O=c1ccn(C2CC=C(CO)O2)c(=O)[nH]1 (stereo unspecified),84.5% (inactive)
12,COc1ccc2c(c1)C(=Nc1cc(OC)c(OC)c(OC)c1)C(=O)N2,65.9% (inactive)
13,CC(=O)/C(=C/c1ccc(Cl)cc1)C(=O)c1ccccc1,34.8% (inactive)
14,Clc1ccc2nc(CI)c(CI)nc2c1,-36.6% (active)
15,COc1cc(C2CC(C3C(=O)N(C)C(=O)N(C)C3=O)=NN2C=O)cc(OC)c1OC (stereo unspecified),99.7% (inactive)
16,O=C(/C=C/c1ccc([N+](=O)[O-])cc1)c1ccc2c3c(cccc13)CC2,-14.1% (active)
17,COc1ccc(CC(=O)Nc2nn3c(-c4cc(C(F)(F)F)cc(C(F)(F)F)c4)nnc3s2)cc1,39.7% (inactive)
18,O=[N+]([O-])c1ccc2[nH]cc(-c3c4ccccc4cc4[nH]c5ccc([N+](=O)[O-])cc5c34)c2c1,11.6% (inactive)
19,O=Nc1c2cccnc2n2nnc3ccc(Cl)cc3c12,-63.1% (active)

# System: OVCAR-8 ovarian
# Assay: as above
# Conditions: 10 µM unless noted
row,SMILES,growth
1,CN1CCN(c2nc3scc(-c4ccccc4)c3c(=O)[nH]2)CC1,106% (inactive)
2,O=C(COc1cccc(/C=C2\Oc3ccc4ccccc4c3C2=O)c1)c1ccc([N+](=O)[O-])cc1,97.6% (inactive)
3,CCCCCCCCCCN1CCC(N2CCCCC2)CC1,-1.39% (active)
4,Nc1nc2c(c(=O)[nH]1)C1(C(=O)Nc3ccccc31)c1c(nc(N)[nH]c1=O)N2,114% (inactive)
5,O=c1c2ccccc2c2nccn2c2cc(Cl)ccc12,75.3% (inactive)
6,N#Cc1c(NC(=O)c2ccco2)[n+]([O-])c2cc(Cl)c(Cl)cc2[n+]1[O-],100% (inactive)
7,CCOC(=O)N1CCC(N=C2CSc3nnc(-c4cc(C(F)(F)F)cc(C(F)(F)F)c4)n3N2)CC1,22.2% (inactive)
8,Cn1c(N2N=C(c3ccc(Cl)cc3)CC2c2ccccc2)nc(-c2ccccc2)c(C#N)c1=O (stereo unspecified),73.8% (inactive)
9,CCSCC1CC(O)(c2ccccc2)C(c2ccccc2)C(c2ccc(Cl)cc2)O1 (stereo unspecified),-11.2% (active)
10,N#Cc1ccc(-c2csc(Nc3ccc4nc5n(c(=O)c4c3)CCC5)n2)cc1,106% (inactive)
11,CCCCNCCCN(CCCC)CCCNCCCC,96% (inactive)
12,COc1cccc(/C=C2\Cc3ccccc3C2=O)c1,97.2% (inactive)
13,C(#Cc1ccccc1C#Cc1ccccn1)c1ccc(OCCCCCCOc2ccc(C#Cc3ccccc3C#Cc3ccccn3)cc2)cc1,47.6% (inactive)
14,Cc1ccc(S(=O)(=O)N2CCN(C(=O)CSc3nc4ccc(C)cc4[nH]3)CC2)cc1,74.5% (inactive)
15,COC(=O)c1c(NC(=O)CSc2nnnn2-c2ccc(OC)cc2)sc(C)c1C,87% (inactive)
16,CCN(CC)CCNCC(=O)Oc1ccc(/C=C/C(=O)CC(=O)/C=C/c2ccc(OC(=O)CNCCN(CC)CC)c(OC)c2)cc1OC,3.99% (active)
17,Cc1ccc2c(c1)C(=O)/C(=C\Nc1ccc(C(N)=O)cc1)C(O)O2 (stereo unspecified),97.1% (inactive)
18,COc1cc(/C=C/C(=O)C(C(=O)/C=C/c2ccc(OC(=O)CCNc3nnc(C)s3)c(OC)c2)C(=O)CCNc2nnc(C)s2)ccc1OC(=O)CCNc1nnc(C)s1,7.54% (active)
19,[N-]=[N+]=NCc1cccc(/C(O)=C/C(=O)C(=O)O)c1,79.4% (inactive)

row,SMILES,growth
1,Clc1ccc(C2c3ccccc3-c3nccn32)c(Cl)c1 (stereo unspecified),84.1% (inactive)
2,O=C(O)C1CCN(S(=O)(=O)c2ccc(-c3ccccc3)cc2)CC1,81.4% (inactive)
3,CSc1nc(N)c2c(n1)N(C)C=NS2(=O)=O,102% (inactive)
4,Cc1sc2nc(NCc3ccccc3)[nH]c(=O)c2c1C,59.7% (inactive)
5,Cc1cc(Br)c(C)cc1Br,101% (inactive)
6,O=C(/C=C(\Nc1ccccc1)c1ccccc1)c1cn(-c2ccc([N+](=O)[O-])cc2)nn1,53.5% (inactive)
7,COc1ccc(C2=NN(C=O)C(c3cccc(Nc4ccnc5cc(Cl)ccc45)c3)C2)cc1 (stereo unspecified),17% (inactive)
8,COc1ccc(NS(=O)(=O)N2CCCCC2)cc1,105% (inactive)
9,C[C@H]1C(=O)N2c3ccccc3[C@@]3(O)C[C@@H](n4cnc5ccccc5c4=O)C(=O)N1[C@@H]23,91.7% (inactive)
10,COP(=O)(OC)C(c1ccccc1)(c1ccccc1)c1ccccc1,94.6% (inactive)
11,O=c1ccn(C2CC=C(CO)O2)c(=O)[nH]1 (stereo unspecified),103% (inactive)
12,COc1ccc2c(c1)C(=Nc1cc(OC)c(OC)c(OC)c1)C(=O)N2,105% (inactive)
13,CC(=O)/C(=C/c1ccc(Cl)cc1)C(=O)c1ccccc1,89.2% (inactive)
14,Clc1ccc2nc(CI)c(CI)nc2c1,93% (inactive)
15,COc1cc(C2CC(C3C(=O)N(C)C(=O)N(C)C3=O)=NN2C=O)cc(OC)c1OC (stereo unspecified),93.9% (inactive)
16,O=C(/C=C/c1ccc([N+](=O)[O-])cc1)c1ccc2c3c(cccc13)CC2,28.7% (inactive)
17,COc1ccc(CC(=O)Nc2nn3c(-c4cc(C(F)(F)F)cc(C(F)(F)F)c4)nnc3s2)cc1,65% (inactive)
18,O=Nc1c2cccnc2n2nnc3ccc(Cl)cc3c12,-26.8% (active)
